The values below come from ChEMBL document CHEMBL1157539, “Thousands of chemical starting points for antimalarial lead identification” (Nature, 2010).

What all share (format): functional
Assay [1] deals with Plasmodium falciparum. The assay can be described thus: GSK_TCMDC: Inhibition of Plasmodium falciparum 3D7 in whole red blood cells, using parasite LDH activity as an index of growth. Test compounds present at 2uM.
In assay [2] the test system is Plasmodium falciparum. The assay can be described thus: GSK_TCMDC: Inhibition of Plasmodium falciparum Dd2 in whole red blood cells, using parasite LDH activity as an index of growth. Test compounds present at 2uM.
The subject of a further assay is HepG2. The assay can be described thus: GSK_TCMDC: Percent inhibition of human HepG2 cell line. Test compounds present at 10uM.

By Inhibition is commonly meant the percentage by which the read-out fell short of the control. A low value points to little suppression.

Molecules are shown by their SMILES.

Turning to `CCc1cn2c3c(cc(C(=O)N[C@@H](Cc4ccccc4)[C@H](O)CNC4CC4)cc13)N(CC)S(=O)(=O)CC2.O=CO`, the figures for the Inhibition in the assay on Plasmodium falciparum [1], in the assay with Plasmodium falciparum [2] and with HepG2 were 98%, 99% and 13%, respectively.
The matching figures for `CCC1(C)N=C(N)N=C(N)N1c1ccccc1.Cl` (stereo unspecified): 98%, 0% and 6%.
The corresponding values for `CC(C)c1cccc(OCC2CCN(c3ccc(C(=O)Nc4ccccc4)cn3)CC2)c1` are 95%, 90% and 9%.
The matching figures for `Cc1ccc2c(c1)NCC21CCN(C[C@@H](O)C2CCN(c3ccnc(Cl)c3)CC2)CC1C` (stereo partly specified): 87%, 69% and 46%.
Turning to `O=S(=O)(Nc1cccc(CCN2CCCCC2CCN2CCCC2)c1)c1ccc(Oc2ccccc2)cc1` (stereo unspecified), the Inhibition with Plasmodium falciparum [1] is reported as 94%; in the assay on Plasmodium falciparum [2], 1%; in the assay with HepG2, 52%.
As to `COc1ccc2nccc([C@@H](O)CN3CCC(NCc4cc5cc(C)ccc5s4)CC3)c2c1.O=C(O)C(=O)O`, the Inhibition with Plasmodium falciparum [1] is reported as 92%; with Plasmodium falciparum [2] it was 74%; in the assay with HepG2 it was 13%.
For the compound `CC(=NNC(S)=NC(c1ccccc1)c1ccccc1)c1ccccn1`, the figures for the Inhibition in the assay on Plasmodium falciparum [1], in the assay with Plasmodium falciparum [2] and in the assay on HepG2 were 98%, 97% and 45%, respectively.
The matching figures for `CC(C)(CC1CCCCC1)NC(=O)[C@H](CC1CCCCC1)Nc1ccc(C#N)c2ccccc12.O=C(O)C(F)(F)F`: 98%, 52% and 14%.
Turning to `O=C(Nc1ccc(-c2nc3ccccc3[nH]2)cc1)C1CCN(Cc2ccccc2)CC1`, the Inhibition is listed as 100% in the assay on Plasmodium falciparum [1], 82% with Plasmodium falciparum [2] and 12% in the assay on HepG2.
The corresponding values for `Cc1ccc(O)c(-c2cc(C(=O)Nc3ccc(S(=O)(=O)N4CCCCC4)cc3)[nH]n2)c1` are 94%, 98% and 31%.
The matching figures for `COc1cccc(C2CCN(CCCCNC(=O)c3ccc(NC(=O)c4ccc(Cl)cc4)cc3)CC2)c1`: 99%, 40% and 18%.
The corresponding values for `Cc1ccc(Nc2nccc(Nc3ccc4c(C)n[nH]c4c3)n2)cc1F.Cl` are 95%, 1% and 6%.
`CC(C)NCc1ccc(-c2cccc(-c3nc4ccccc4[nH]3)c2)cc1.O=C(O)C(F)(F)F`: the figures for the Inhibition in the assay with Plasmodium falciparum [1], with Plasmodium falciparum [2] and in the assay on HepG2 were 100%, 34% and 21%, respectively.
The corresponding values for `COc1cccc(NC(=O)COc2ccc(C(=O)Nc3nc4ccccc4[nH]3)cc2)c1` are 99%, 29% and 19%.
The corresponding values for `COc1ccc(C2CC(c3cccs3)=NN2C(=O)c2ccco2)cc1OC` (stereo unspecified) are 100%, 97% and 0%.
The matching figures for `CCCCCN1CCC(NC(=O)c2ccc(C(=O)Nc3ccc(C(C)C)cc3)cc2)C1.O=C(O)C(F)(F)F` (stereo unspecified): 95%, 17% and 38%.
In the case of `Cc1ccc(N2CCN(CCCCNC(=O)c3ccc(NC(=O)c4ccc(Cl)cc4)cc3)CC2)c(C)c1`, the Inhibition turned out to be 95% with Plasmodium falciparum [1], 20% in the assay on Plasmodium falciparum [2] and 30% in the assay with HepG2.
The matching figures for `CCc1cn2c3c(cc(C(=O)N[C@@H](Cc4ccccc4)[C@H](O)CN[C@@H](C)CC)cc13)N(C)S(=O)(=O)CC2.O=CO`: 99%, 98% and 2%.
The corresponding values for `CC(=O)Nc1cccc(C(=O)Nc2ccc(-c3cccc(-c4nc5cc(C(F)(F)F)ccc5[nH]4)c3)cc2)c1` are 100%, 85% and 81%.
The matching figures for `N=C(N)Nc1nc(CCCCCCCCc2csc(NC(=N)N)n2)cs1`: 100%, 28% and 27%.
Turning to `CCOC(=O)c1ccc(NC(=O)N(Cc2ccc(-c3ccc(CN4CCNCC4)cc3)cc2)Cc2cccnc2)cc1.O=C(O)C(F)(F)F`, the Inhibition with Plasmodium falciparum [1] amounted to 94%; in the assay on Plasmodium falciparum [2] it was 34%; in the assay with HepG2 it was 13%.
`CCNc1cc(C)nc(Nc2ccc(NC(=O)c3ccccc3Br)cc2)n1`: the results for the Inhibition with Plasmodium falciparum [1], in the assay with Plasmodium falciparum [2] and in the assay with HepG2 were 100%, 56% and 46%, respectively.
The corresponding values for `COc1cccc(CN2CCCC(OC(c3ccc(F)cc3)c3ccc(F)cc3)C2)c1O` (stereo unspecified) are 95%, 95% and 8%.
The corresponding values for `CCCCNc1c(CC)c(C)c(C#N)c2nc3ccccc3n12` are 100%, 100% and 3%.
The matching figures for `O=C(NCCCCCN1CCC(c2c[nH]c3ccccc23)CC1)Nc1cccc(C(F)(F)F)c1`: 97%, 11% and 51%.
For the compound `CC[C@H](C)CNC(=O)c1cccc(-c2ccc(CN3CCC(N4CCCC4)CC3)cc2)n1.O=C(O)C(F)(F)F`, the Inhibition is on record as 100% in the assay with Plasmodium falciparum [1], 82% in the assay on Plasmodium falciparum [2] and 41% with HepG2.
The corresponding values for `N#Cc1ccc(N2CCN(Cc3ccc(-c4ccc(-c5nc6ccccc6[nH]5)s4)cc3)CC2)nc1.O=C(O)C(F)(F)F` are 99%, 63% and 17%.
The matching figures for `COC(=O)c1ccc2c(-c3nc4ccc(OC)cc4[nH]3)c[nH]c2c1`: 95%, 31% and 0%.
The corresponding values for `FC(F)(F)c1cccc(CCNc2nccc(NCc3ccccc3Cl)n2)c1` are 89%, 38% and 31%.
For the compound `O=C(/C=C/c1ccc(-c2nc3cc(F)c(F)cc3[nH]2)cc1)NCc1ccc(Cl)c(Cl)c1`, the Inhibition worked out at 100% in the assay on Plasmodium falciparum [1], 24% in the assay with Plasmodium falciparum [2] and 14% in the assay with HepG2.
In the case of `CCCN1CCN(Cc2ccc(-c3ccc(-c4nc5ccccc5[nH]4)s3)cc2)CC1`, the figures for the Inhibition in the assay with Plasmodium falciparum [1], in the assay with Plasmodium falciparum [2] and in the assay with HepG2 were 100%, 93% and 29%, respectively.
With `OC(CNCc1ccccc1OCc1ccccc1)c1cccc(Br)c1` (stereo unspecified), the Inhibition is 100% in the assay on Plasmodium falciparum [1], 97% in the assay with Plasmodium falciparum [2] and 0% in the assay with HepG2.
The matching figures for `COc1ccc(NC(=O)[C@H](Cc2ccccc2)Nc2cc(C)nc(NCCc3ccccc3OC)n2)cc1.O=C(O)C(F)(F)F`: 100%, 83% and 10%.
On to `Cc1cc(NC(=O)CCCN2CCN(c3cccc(Cl)c3Cl)CC2)ccc1N1CCN(C(C)C)CC1.Cl`, for which the Inhibition with Plasmodium falciparum [1] is given as 100%; in the assay with Plasmodium falciparum [2], 53%; in the assay on HepG2, 86%.
The corresponding values for `CNC(=O)c1cncc(/C=C/c2ccccc2S(N)(=O)=O)c1` are 100%, 77% and 17%.
Take `CN(C)CCNCc1nc(-c2ccc3c(Nc4ccc(Oc5ccccc5)cc4)ccnc3c2)cs1`: the Inhibition in the assay with Plasmodium falciparum [1] was 100%; with Plasmodium falciparum [2], 100%; in the assay with HepG2, 8%.
Consider `CCOc1cc(Cc2cnc(N)nc2N)cc(OC)c1OC`, for which the Inhibition with Plasmodium falciparum [1] worked out at 90%; with Plasmodium falciparum [2] it was 0%; in the assay with HepG2, 0%.
Consider `Cc1cc(NC(=O)c2coc3cc(F)c(N4CC(C)N(C)C(C)C4)cc23)cnc1-c1ccc(C#N)cc1.Cl` (stereo unspecified), for which the figures for the Inhibition with Plasmodium falciparum [1], in the assay with Plasmodium falciparum [2] and with HepG2 were 99%, 71% and 35%, respectively.
The corresponding values for `CCN(CC)CCN(Cc1ccc(-c2ccc(C(F)(F)F)cc2)nc1)C(=O)Cn1cc(Cc2cnn(C)c2)c(=O)n2nc(-c3ccccc3)cc12.O=C(O)C(O)C(O)C(=O)O` are 97%, 95% and 35%.
The matching figures for `NCc1ccc(CNCc2cccc(-c3ccc(-c4nc5cc(C(F)(F)F)ccc5[nH]4)cc3)c2)cc1.O=C(O)C(F)(F)F`: 98%, 90% and 13%.
The matching figures for `C[C@H](Cc1ccc(Oc2ccc(C[C@@H](C)NC[C@H](O)c3cccc(Cl)c3)cc2)cc1)NC[C@H](O)c1cccc(Cl)c1.Cl`: 100%, 96% and 99%.
As to `COc1ccc2ncc(F)c(CCN3CC[C@@H](CNCc4nc5c(cc4C)SCC(=O)N5)C3)c2n1.Cl`, the Inhibition with Plasmodium falciparum [1] worked out at 91%; in the assay with Plasmodium falciparum [2] it was 42%; in the assay with HepG2 it was 14%.
The matching figures for `CCCCCCCC1CC(CC(=O)Nc2ccnc3ccc(OC)cc23)CN1` (stereo unspecified): 90%, 58% and 22%.
The corresponding values for `CCCCCc1cc(O)c2c(c1)OC(C)(C)C=C2C1=CCN(Cc2ccsc2)CC1` are 98%, 48% and 20%.
The matching figures for `Cc1cccc2nc(-c3cccc(-c4ccc(NC(=O)CN5CCN(C)CC5)cc4)c3)[nH]c12`: 100%, 99% and 45%.
For the compound `CCNc1cc(C(=O)N[C@@H](Cc2ccccc2)[C@H](O)CNC(C)(C)Cc2cccc(OC)c2)cc(N2CCCC2=O)c1.O=CO`, the Inhibition in the assay with Plasmodium falciparum [1] is reported as 99%; with Plasmodium falciparum [2], 97%; in the assay with HepG2, 7%.
The matching figures for `CCOC(=O)N1CCN(C(=O)Nc2ccc(Cl)cc2)CC1`: 92%, 0% and 4%.
Take `CC(C)c1ccc(O)cc1Nc1ccnc2ccc(C(F)(F)F)cc12`: the Inhibition with Plasmodium falciparum [1] was 97%; in the assay on Plasmodium falciparum [2] it was 90%; in the assay with HepG2 it was 6%.
In the case of `Cc1nc2nc(N)nc(N)c2c(C)c1Cc1ccc(O)cc1.Cl`, the values for the Inhibition with Plasmodium falciparum [1], in the assay on Plasmodium falciparum [2] and with HepG2 were 94%, 0% and 64%, respectively.
With `COc1ccc2ccccc2c1C=NN=c1cc[nH]c2ccc(F)cc12`, the Inhibition with Plasmodium falciparum [1] amounted to 87%; with Plasmodium falciparum [2], 10%; in the assay with HepG2 it was 11%.
For the compound `CCN(CC)/C(=N/C(=N)NCc1cccc(Cl)c1)NCCCCCCN/C(=N\C(=N)NCc1cccc(Cl)c1)N(CC)CC`, the results for the Inhibition in the assay with Plasmodium falciparum [1], with Plasmodium falciparum [2] and with HepG2 were 99%, 99% and 17%, respectively.
For the compound `O=S(=O)(Nc1cccc(CCN2CCC(N3CCCCC3)CC2)c1)c1cccc2ccccc12`, the values for the Inhibition in the assay with Plasmodium falciparum [1], in the assay on Plasmodium falciparum [2] and with HepG2 were 99%, 63% and 23%, respectively.
The matching figures for `O=C(O)C(F)(F)F.O=S(=O)(NCCN1CCCC1)c1ccc(-c2ccc(CNC3Cc4ccccc4C3)cc2)cc1F`: 100%, 75% and 33%.
The matching figures for `Cl.O=c1cc(NCCCNCc2cc3c(Cl)cccc3s2)[nH]c2ccccc12`: 100%, 57% and 6%.
The corresponding values for `CCOc1ccc(C(C)NC(=O)Cc2ccccc2F)cc1OCC` (stereo unspecified) are 96%, 44% and 15%.
Consider `Cn1ccnc1-c1nc2ccccn2c1NCC(=O)Nc1ccccc1N1CCCCC1`, for which the Inhibition in the assay on Plasmodium falciparum [1] is recorded as 85%; in the assay on Plasmodium falciparum [2], 57%; with HepG2 it was 16%.
The matching figures for `Cc1cccc2nc(-c3cccc(-c4ccc(NC(=O)C5CC(=O)Nc6ccccc65)cc4)c3)[nH]c12` (stereo unspecified): 87%, 56% and 15%.
The matching figures for `CC(c1cccc(S(=O)(=O)NCc2cccc(C(F)(F)F)c2)c1)N1CCC(N2CCCCC2)CC1` (stereo unspecified): 99%, 35% and 37%.
In the case of `N=c1ccn(CC(=NO)c2ccc(Cl)c(Cl)c2)cc1`, the Inhibition in the assay with Plasmodium falciparum [1] was found to be 87%; with Plasmodium falciparum [2], 81%; in the assay with HepG2, 23%.
The matching figures for `Cc1cccc2nc(-c3cccc(-c4ccc(NC(=O)NCc5ccccc5)cc4)c3)[nH]c12`: 100%, 47% and 35%.
As for `c1csc(-c2nc(NCC3CCCO3)ncc2-c2ccsc2)n1` (stereo unspecified), the figures for the Inhibition in the assay with Plasmodium falciparum [1], in the assay with Plasmodium falciparum [2] and with HepG2 were 89%, 83% and 0%, respectively.
For the compound `Cc1cc(=NN=Cc2ccc(F)cc2)c2ccc(C(F)(F)F)cc2[nH]1`, the Inhibition in the assay with Plasmodium falciparum [1] came to 95%; in the assay with Plasmodium falciparum [2], 24%; in the assay with HepG2, 4%.
